PLAP act: human PLAP activation | P05187 | actives 1.2% (n = 96,000) | activation fold at 20 µM | purified PLAP enzyme, luminescent substrate read-out; active compounds read high; in the data active means activation fold above about 2
CYP2C9 inhib: human CYP2C9 inhibition; P11712; CYP2C9 Supersomes, luciferin-H conversion, luminescence; inhibition, % at 5 µM; actives 20% (n = 96,000); AID 777;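 active means blocking of liver enzyme CYP2C9 beyond about 50% at 5 µM, limit read from the data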
Target sequence (P11712 whole entry, looked up): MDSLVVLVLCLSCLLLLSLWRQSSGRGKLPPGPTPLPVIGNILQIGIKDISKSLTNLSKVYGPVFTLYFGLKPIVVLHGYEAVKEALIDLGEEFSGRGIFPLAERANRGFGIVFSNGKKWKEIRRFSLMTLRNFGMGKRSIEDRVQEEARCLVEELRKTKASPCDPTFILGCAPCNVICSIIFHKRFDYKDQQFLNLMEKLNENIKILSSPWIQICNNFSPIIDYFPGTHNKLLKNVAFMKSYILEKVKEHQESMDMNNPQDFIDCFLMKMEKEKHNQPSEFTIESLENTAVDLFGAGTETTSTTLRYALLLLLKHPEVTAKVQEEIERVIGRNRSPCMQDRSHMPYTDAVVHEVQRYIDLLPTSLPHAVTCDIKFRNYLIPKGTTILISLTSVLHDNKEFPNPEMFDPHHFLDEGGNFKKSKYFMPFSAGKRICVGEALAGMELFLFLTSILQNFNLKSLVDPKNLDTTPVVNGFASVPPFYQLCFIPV
CYP2C9 activ: CYP2C9 (human) activation; actives 1.4% (n = 96,000); activation factor at 5 µM; recombinant CYP2C9, luciferin-H conversion, luminescence; active compounds read high; factor 1 = untreated enzyme, 0 = blocked; P11712;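 active means activation factor of 2 or more for CYP2C9 at a 5 µM dose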;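 further: 0 = sulfaphenazole-blocked wells and 1 = vehicle-only wells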
CYP2C19 inhib: inhibitors of human CYP2C19 | CYP2C19 Supersomes, luciferin-H EGE luminescence, 30 min | inhibition, % at 5 µM | actives 21% (n = 96,000) | AID 778;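 active means CYP2C19 inhibition above a set limit at 5 µM in the primary screen, cut at about 50% in these data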;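 further: plate controls were negative control wells for no effect and 2.5 mM tranylcypromine positive control for full effect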
CYP2C19 act: activators of human cytochrome P450 2C19; recombinant CYP2C19, luciferin-H EGE luminescence; active compounds read high; 0 = fully inhibited enzyme, 1 = untreated enzyme; activation factor at 5 µM; 96,000 tested, under 10 active;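 active means activation factor of at least 2 at 5 µM in the primary screen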;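 further: 0 = wells with 2.5 mM tranylcypromine and 1 = vehicle-only wells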
Numbers without * were called inactive; . = no result shown. Rows were chosen to be rich in hits. Some 31% of all compounds tested hit in one or more screens of this group.

SMILES	PLAP act	CYP2C9 inhib	CYP2C9 activ	CYP2C19 inhib	CYP2C19 act
CCOC(=O)c1c(N)sc2c(O)c(Br)ccc12	1	72.8*	0.3	30.4	0.7
CCOc1ccc(C(=O)N/N=C/c2ccc(-c3ccc(S(=O)(=O)Nc4ncccn4)cc3)o2)cc1	2.1*	72.1*	0.3	13.1	0.9
O=C(O)CCCNc1cc(N2CCC3(CC2)OCCO3)c2noc3c2c1C(=O)c1ccccc1-3	1.1	60.7*	0.4	25.6	0.7
CCCCCCCOC(=O)c1ccc(OC(=O)c2cccnc2)cc1	1.4	16.9	0.8	12.7	0.9
O=C(O)CC1C(=O)NCCN1CCCc1ccccc1 (configuration not stated)	1	-6.2	1.1	-0.6	1
O=C(CSc1nnnn1Cc1ccccc1)Nc1ccc2c(c1)OCO2	0.9	39.4	0.6	31.8	0.7
Cc1cccc(-n2c(C)cc(/C=N/NC(=O)c3cccc([N+](=O)[O-])c3C)c2C)c1	1.2	44.5	0.6	34.6	0.7
CCOC(=O)c1c(N)sc2c1CCC1C(=O)N(C3CCCCC3)C(=O)C21 (configuration not stated)	1.5	90.0*	0.1	90.6*	0.1
O=C(N/N=C/c1ccc(-c2ccc(S(=O)(=O)Nc3ncccn3)cc2)o1)c1cc2ccccc2cc1O	1.9	80.9*	0.2	30.3	0.7
COc1ccc(S(=O)(=O)N(Cc2ccccc2)Cc2nc(-c3ccccc3)no2)cc1	1	91.6*	0.1	87.0*	0.1
CCC(CC)NC(=O)c1cc(OC)c(OC)c(OC)c1	1	3.0	1	3.5	1
C/C(=N/NC(=O)c1ccccn1)c1ccco1	1.2	18.9	0.8	56.8*	0.4
CCOc1ccc(C2Sc3ccccc3NC3=C2C(=O)OC3)cc1 (configuration not stated)	1.1	55.7*	0.4	68.2*	0.3
Cc1ccnc(SCCn2c(N3CC(C)CC(C)C3)nc3c2c(=O)n(C)c(=O)n3C)n1 (configuration not stated)	1.5	41.2	0.6	19.1	0.8
O=C1CC(c2ccc(F)cc2)Cc2nc(N3CCOCC3)ncc21 (configuration not stated)	1.2	25.0	0.8	77.2*	0.2
CCOc1cc(C2Nc3cccc4cccc(c34)N2)ccc1O	1	38.3	0.6	69.3*	0.3
O=C(NCCc1ccccc1)c1cccnc1	0.9	-4.6	1	-0.6	1
Cn1nnnc1SCC(=O)c1ccc(Br)s1	0.9	11.1	0.9	64.6*	0.4
COc1cccc(C2C3=C(N=C4SCC(=O)N42)c2ccccc2CC3)c1OC (configuration not stated)	1	60.1*	0.4	87.0*	0.1
CNC(=O)c1cccc(N2CCCC2=O)c1	1.1	-22.8	1.2	-22.8	1.2
COc1ccc(NC(=O)Cn2cccc2)cc1Cl	1	1.5	1	27.8	0.7
CCC/C(O)=C1\C(=O)CC(C)(C)CC1=Nc1ccc(OC)cc1OC	1.5	94.7*	0.1	96.9*	0
CC(C)C1=C2CCCCC2NC(=O)N1 (configuration not stated)	0.9	-23.9	1.2	0.3	1
Cc1ccc(CN(C#N)c2nc(C)cc(C)n2)cc1	0.8	-52.2	1.5	43.9	0.6
CCOC(=O)N1CCN(S(=O)(=O)c2ccc(F)c(C(=O)Nc3cc(C)cc(C)c3)c2)CC1	0.9	3.2	1	1.7	1
SMILES	PLAP act	CYP2C9 inhib	CYP2C9 activ	CYP2C19 inhib	CYP2C19 act
CC1Cc2ccccc2N1S(=O)(=O)c1cccc(C(=O)c2nccn2C)c1 (configuration not stated)	1.3	44.4	0.6	36.2	0.6
CC(C)c1ccc(C2CC(=O)N3CN(C)CSC3=C2C#N)cc1 (configuration not stated)	0.9	21.9	0.8	0.5	1
CCSC1=C(C#N)C(c2ccc(C)s2)CC(=O)N1 (configuration not stated)	1	51.8*	0.5	69.1*	0.3
Cc1cc(C(=O)OCC(=O)NC(C)(C)C)c2ccccc2n1	1.3	-44.6	1.4	-7.4	1.1
Cc1ccc(-c2cc(C(F)F)n3ncc(C(=O)Nc4c(C)nn(Cc5c(Cl)cccc5Cl)c4C)c3n2)cc1	1	90.9*	0.1	40.0	0.6
CCCCCCCC(=O)OC(CN1CCCCC1)CN1CCCC1=O (configuration not stated)	1.7	1.5	1	17.4	0.8
CON/C=C(\C=Nc1ccc(Cl)cc1)c1ncc(C(F)(F)F)cc1Cl	0.8	-6.6	1.1	-13.3	1.1
O=C(CSc1nnc(-c2ccc(Cl)cc2)n1Cc1ccco1)NCc1ccc2c(c1)OCO2	0.9	56.3*	0.4	37.7	0.6
CCOC(=O)Cn1c(C)c(C#N)c2ccccc21	1.1	50.3*	0.5	57.2*	0.4
CCNC(=O)NC(C(=O)OC)C12CC3CC(CC(C3)C1)C2 (configuration not stated)	1	-4.5	1	29.7	0.7
CCCN1C(=O)c2cc(C(=O)NCCc3cccc(C)c3)ccc2C1O (configuration not stated)	0.9	34.2	0.7	27.3	0.7
O=C(O)COc1ccc(S(=O)(=O)c2ccc(OCC(=O)O)cc2)cc1	0.9	-2.7	1	4.3	1
CCOc1ccc(OCC)c(NC(=O)c2[nH]c(C)c(C(C)=O)c2C)c1	1.1	30.4	0.7	37.7	0.6
Cc1ccc(-n2nnnc2SCC(=O)c2c(N)n(CC(C)C)c(=O)n(C)c2=O)cc1	1.2	19.3	0.8	21.5	0.8
CNS(=O)(=O)c1cnccc1N1CCN(c2cccc(Cl)c2)CC1	1.1	48.3	0.5	58.3*	0.4
COc1ccc(CCNC(=O)c2cc(-c3ccccc3O)n[nH]2)cc1OC	.	49.5	0.5	49.8	0.5
CC1CCN(CC(=O)Nc2ccccc2C#N)CC1	1	30.9	0.7	75.2*	0.2
Cc1ccc(NC(=O)c2cccc(OCc3c(C)noc3C)c2)cc1	1.3	95.3*	0	91.1*	0.1
Cc1ccc2c(c1)nc(NCCO)n2C	1	19.9	0.8	9.2	0.9
O=C(CSc1ccc(Cl)cc1)N1CCOCC1	0.8	-16.9	1.2	73.5*	0.3
Cc1cc(NC(=O)c2ocnc2C)no1	0.9	9.8	0.9	11.1	0.9
